# Screening results from PubChem BioAssay.
# Shown are actives, neighbours in structure and some others; about 2.8% of the full set was active somewhere.
# CDK5 p35 inh – CDK5/p35 (human) kinase inhibition; inhibition, % at 10 µM; AID 488839; Q00535+Q15078; Recombinant CDK5/p35, ADP-Glo luminescence, 60 min; actives 0.01% (n = 330,000);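 active = highest replicate inhibition of at least 50% and at least 75% of replicates reaching 50%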;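 also: plate controls were DMSO neutral control for no effect and GW8510 at 10 µM for full effect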
# dFosB activator – mouse delta FosB homodimer activation; P13346; purified delta FosB, TAMRA-CDK5 oligo fluorescence polarization; percent of positive-control signal above neutral wells; activation, % at 25 µM; actives 0.99% (n = 340,000);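 active = mean activation above about 17%, with every replicate also reaching it, limit read from the data, passing the limit was not always enough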
# Target sequence (P13346 whole entry, looked up): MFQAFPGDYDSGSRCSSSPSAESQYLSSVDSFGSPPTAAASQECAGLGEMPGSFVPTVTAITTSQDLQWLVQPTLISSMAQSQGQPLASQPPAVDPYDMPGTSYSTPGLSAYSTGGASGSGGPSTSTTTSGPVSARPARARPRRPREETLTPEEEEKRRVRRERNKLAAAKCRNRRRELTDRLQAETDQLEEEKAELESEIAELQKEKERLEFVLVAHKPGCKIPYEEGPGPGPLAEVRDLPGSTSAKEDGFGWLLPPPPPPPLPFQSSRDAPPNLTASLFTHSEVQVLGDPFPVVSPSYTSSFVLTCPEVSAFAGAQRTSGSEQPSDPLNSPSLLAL
# FGF22 binding – binders of recombinant human FGF22 by thermal shift; SYPRO orange fluorescence; percent of sucrose octasulfate shift, DMSO zero; activity (Tm shift, normalised), % at 9.99 µM; actives 1.5% (n = 340,000);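 active = mean Tm shift, scaled 0 neutral to 100 positive control, at about 1.3% or above, every replicate too, limit read from the data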
# Target sequence (Q9HCT0 whole entry, looked up): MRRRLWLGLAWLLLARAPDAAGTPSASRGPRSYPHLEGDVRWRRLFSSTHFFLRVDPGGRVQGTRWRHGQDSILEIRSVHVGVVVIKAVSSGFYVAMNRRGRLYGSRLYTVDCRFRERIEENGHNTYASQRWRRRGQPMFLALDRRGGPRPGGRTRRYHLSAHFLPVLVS
# PvdQ acylase – blocks Pseudomonas aeruginosa PvdQ acylase activity; purified PvdQ acylase, fluorescence plate reader; inhibition, % at 10 µM; actives 0.063% (n = 340,000); in the data active = inhibition above about 30%, passing the limit was not always enough;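 also: 0% = vehicle neutral wells and 100% = reference inhibitor wells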
# SIRT5 block – blocks human SIRT5 desuccinylation of peptide. Q9NXA8. inhibition, % at 15 µM. Purified SirT5, succinyl-peptide AMC, trypsin-coupled fluorescence. actives 1.1% (n = 330,000); in the data active = inhibition above about 15%
# PglD DTNB – PglD (C. jejuni) enzyme inhibition; purified PglD enzyme, DTNB colorimetric CoA detection; inhibition, % at 12.5 µM; actives 0.098% (n = 360,000); in the data active = inhibition above about 16%, passing the limit was not always enough
# Numbers without * were called inactive; nt = not tested or not shown; ! = not active in a repeat.
SMILES,CDK5 p35 inh,dFosB activator,FGF22 binding,PvdQ acylase,SIRT5 block,PglD DTNB
O=C(N/N=C/c1ccc[nH]1)c1ccccc1OCc1ccc(F)cc1,-0.2,-10.2,0.1,-2.0,21.9*,nt
CC(=O)Nc1ccc2nc(NC(=O)C(Cl)(Cl)Cl)sc2c1,0.5,-4.0,nt,-7.1,-4.0,nt
Fc1cccc(/C=N/NC(=S)Nc2ccccc2Cl)c1,-0.6,-4.6,nt,6.5,nt,nt
C[C@H]1CN([C@@H](C)CO)C(=O)c2cccc(NC(=O)NC3CCCCC3)c2O[C@@H]1CN(C)Cc1ccc(C(=O)O)cc1,nt,nt,-0.1,nt,24.7*,8.5
Cc1ccccc1CNC(=O)c1ccccc1NS(C)(=O)=O,-0.2,-10.2,0.2,17.3,27.0*,nt
Cc1cc(C)cc(NC(=O)CC2Oc3ccc(C)cc3NC2=O)c1 (stereo not drawn),-1.8,32.2*,0.1,-16.0,-2.3,-4.2
Cc1ccc(S(=O)(=O)N[C@@H]2C=C[C@@H](CC(=O)NCCN3CCCCC3)O[C@@H]2CO)cc1,nt,nt,0.5,nt,-2.2,-2.9
CC=Cc1ccc2n(c1=O)C[C@H]1[C@H](CO)[C@@H](C(=O)N3CCN(C)CC3)N(Cc3ccccc3OC)[C@@H]21 (mixture of isomers),nt,nt,0.0,nt,nt,3.9
COc1ccc(C(=O)NCc2nc(C)c(C)s2)cc1OC1CCN(C(C)C)CC1,-1.3,-9.9,-0.2,-17.6,15.3*,-0.6
COc1cc(CNCCN2CCOCC2)ccc1OCC(=O)NC(C)(C)C,0.5,-9.7,42.9*,-9.2,-0.3,-0.1
CCOc1ccc(/C=C2/SC(=S)N(CCC(=O)Nc3ccc(C(=O)O)cc3)C2=O)cc1,0.6,47.9*,-0.2,2.6,-4.6,2.3
O=C(O)C(Cc1c[nH]c2ccccc12)NS(=O)(=O)c1ccc(Cl)cc1 (stereo not drawn),-1.4,6.2,43.5*,10.4,-6.2,-8.0
O=C(O)C1CSC(c2ccc(O)c([N+](=O)[O-])c2)N1 (stereo not drawn),0.0,-4.3,0.0,-13.5,nt,nt
CC(=O)NN=C1CCC(c2ccccc2)CC1 (stereo not drawn),-3.0,4.3,nt,-4.7,nt,-4.9
Cn1c(SCc2cccc(F)c2)nnc1-c1ccncc1,-2.1,-4.5,0.0,-5.5,15.3*,7.7
O=c1[nH][nH]c2cc(=O)n(-c3cccc(C(F)(F)F)c3)nc12,-10.8,-15.6,0.2,-2.2,4.5,nt
O=C(N[C@H]1CC[C@@H](CCNS(=O)(=O)Cc2ccccc2)O[C@H]1CO)c1ccc2c(c1)OCO2,nt,nt,0.1,nt,1.2,2.4
C[C@@H]1CN([C@@H](C)CO)S(=O)(=O)c2ccc(C#C[C@@H](C)O)cc2O[C@H]1CN(C)Cc1ccc(-c2ccccc2)cc1,nt,nt,-0.1,nt,34.6*,3.2
C[C@@H]1CN([C@H](C)CO)C(=O)c2cccc(NC(=O)c3ccc(-c4nccs4)cc3)c2O[C@@H]1CN(C)Cc1ccncc1,nt,nt,0.0,nt,3.9,3.7
COc1ccc(NC(=O)N(C)C[C@@H]2Oc3ccc(NC(=O)Nc4ccc(F)cc4)cc3C(=O)N([C@@H](C)CO)C[C@@H]2C)cc1,nt,nt,0.0,nt,1.7,5.4
Cc1ccc2c(c1)c1c3n2CCN(C(=O)CCl)C3CCC1 (stereo not drawn),1.4,-6.4,-0.1,-12.5,-6.2,2.1
Nc1c(Cl)cnc(C(Cl)(Cl)Cl)c1Cl,-0.1,4.5,43.3*,-3.1,-12.4,nt
C[C@H](NC(=O)C[C@@H]1CC[C@H]2[C@@H](COC[C@@H](O)CN2C(=O)Nc2cccc(F)c2)O1)c1ccccc1,nt,nt,-0.2,nt,18.9*,2.3
Cc1noc(C)c1S(=O)(=O)Nc1ccc2c(c1)C(=O)N([C@@H](C)CO)C[C@@H](C)[C@H](CN(C)Cc1ccc(Cl)c(Cl)c1)OCCCC[C@@H](C)O2,nt,nt,-0.9,nt,20.1*,1.2
O=C(Nc1ccn(CCCN(CCCn2ccc(NC(=O)OCc3ccccc3)nc2=O)CCc2cc3ccccc3[nH]2)c(=O)n1)OCc1ccccc1,0.6,82.7*,-0.3,-4.3,0.5,2.6
SMILES,CDK5 p35 inh,dFosB activator,FGF22 binding,PvdQ acylase,SIRT5 block,PglD DTNB
COCc1[nH][nH]c(=O)c1/C=N/N1CCOCC1,-2.6,-4.0,43.8*,-13.7,-0.1,nt
Cn1cnc(S(=O)(=O)N[C@H]2CC[C@@H](CC(=O)Nc3ccccc3)O[C@@H]2CO)c1,nt,nt,-0.1,nt,34.4*,5.3
CCCn1c(SCC(=O)N2CCCCC2)nnc1-c1ccccn1,nt,nt,43.9*,nt,-10.3,nt
O=C(CCN=C1NS(=O)(=O)c2ccccc21)OCC(=O)c1ccccc1Cl,1.0,11.9,-0.2,10.1,16.0*,nt
CC1=C(C(=O)N(C)C)CC(CC(=O)NCCN2CCOCC2)C(=O)N1CCCN1CCCC1=O (stereo not drawn),nt,nt,-0.1,nt,-2.3,-2.3
Cc1cc(Cl)ccc1OC(C)C(=O)Nc1ccc(S(=O)(=O)N2CCOCC2)cc1 (stereo not drawn),-2.0,-11.4,-0.8,-10.2,-1.2,1.9
Cn1c(Cn2c(=O)sc3ccccc32)nnc1SCC(=O)Nc1ccc(Cl)cc1,-3.6,-6.1,0.0,-6.2,-3.6,9.6
Cc1nn(C)c2ncc(C(=O)c3cc(F)ccc3O)cc12,0.6,-10.0,nt,-0.2,nt,nt
O=C(C[C@H]1C[C@H]2c3cc(NC(=O)Nc4ccccc4)ccc3O[C@H]2[C@H](CO)O1)NCc1ccncc1,nt,nt,0.0,nt,1.1,-3.2
COCCNC(=O)C1CCCN(S(=O)(=O)c2c(C)noc2/C=C/c2cccs2)C1 (stereo not drawn),-0.7,-3.7,-0.1,-2.3,-20.4,nt
CCOC(=O)C1(CCOC)CCN(Cc2cnc(-c3cccc(C)c3)nc2)CC1,0.4,-0.6,0.1,-5.2,20.4*,nt
C[C@@H]1CCCCO[C@@H](CN(C)Cc2ccc(C(F)(F)F)cc2)[C@H](C)CN([C@@H](C)CO)C(=O)c2cc(NS(=O)(=O)c3cccs3)ccc2O1,nt,nt,0.1,nt,19.0*,4.1
CC(NS(=O)(=O)OCC(Cl)(Cl)Cl)c1ccc(Br)cc1 (stereo not drawn),2.8,-2.0,43.3*,-6.9,-1.4,3.9
Cc1ccc(S(=O)(=O)N(C)C[C@H]2Oc3ccc(NC(=O)Cc4cn(C)c5ccccc45)cc3C(=O)N([C@@H](C)CO)C[C@H]2C)cc1,nt,nt,0.0,nt,nt,0.7
Cc1c(C(=O)NC(=S)Nc2ccc(N3CCOCC3)cc2)cccc1[N+](=O)[O-],-2.0,-12.8,43.0*,-13.2,0.0,nt
CC(=O)NC(C)c1cc(Cl)c2cccnc2c1O (stereo not drawn),-0.9,1.2,45.0*,1.1,-2.6,-1.9
O=C1OC(c2ccccc2)(c2ccccc2)c2ccsc21,nt,nt,44.1*,nt,nt,-1.3
CC(=O)Nc1ccc2nc(NC(=O)COc3ccccc3C)sc2c1,-0.6,20.0*,-0.1,-16.1,-1.2,-4.6
CCCN(C)C[C@@H]1Oc2ncc(Br)cc2C(=O)N([C@@H](C)CO)C[C@@H]1C,nt,nt,0.4,nt,-1.7,-0.9
CCOC(=O)CC1C(=O)NCCN1Cc1cccs1 (stereo not drawn),-0.7,-0.6,43.2*,-10.5,-0.4,6.0
C[C@@H]1CCCCO[C@@H](CN(C)S(=O)(=O)c2ccc(Cl)cc2)[C@H](C)CN([C@@H](C)CO)C(=O)c2cc(NS(=O)(=O)c3ccccc3)ccc2O1,nt,nt,-0.5,nt,20.8*,nt
COc1ccccc1CC(=O)c1ccccc1OC,-0.4,1.4,43.5*,2.9,nt,3.7
